# Measurements as given in the supplement of paper PMC6555819.
# Key:
# Experiment in all cases: PBM binding z-score (relative to random genomic background probes); higher = stronger binding; sequences stand for … in GC…GCGATTGACAGCGTAGAATGAAGG
# [1] = system: RARb homodimer (NR concentration 270 nM)
# In short: (§1)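 For binding z-scores, the reference was random background probes on custom Agilent 4×180K protein-binding microarrays. These arrays were incubated 1 h with ligand-free nuclear receptor dimers in PBS pH 7.4, 2% milk, 0.02% Triton X-100, 1 mM DTT, 0.2 mg/mL BSA and 0.4 mg/ml salmon testes DNA. Fluorescence was scanned after antibody detection of each partner (one per run) and regression-normalized.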
# [2] = system: RARg:RXRa (NR concentration 270 nM, RXRa partner concentration 90 nM)
# In short: as §1
# [3] = system: RARg homodimer (NR concentration 270 nM)
# In short: as §1
# [4] = system: RXRa DBDmut IVT, anti-RXR (DBD mutation: RXRa K156A/R161A, NR concentration 90 nM)
# In short: as §1
# [5] = system: RXRa homodimer (NR concentration 180 nM)
# In short: as §1
# [6] = system: THRa:RXRa (NR concentration 90 nM, RXRa partner concentration 90 nM)
# In short: as §1
# [7] = system: THRa homodimer (NR concentration 90 nM)
# In short: as §1
# [8] = system: VDR:RXRa (NR concentration 270 nM, RXRa partner concentration 90 nM)
# In short: as §1
# [9] = system: VDR homodimer (NR concentration 270 nM)
# In short: as §1
Sequence,PBM binding z-score [1],PBM binding z-score [2],PBM binding z-score [3],PBM binding z-score [4],PBM binding z-score [5],PBM binding z-score [6],PBM binding z-score [7],PBM binding z-score [8],PBM binding z-score [9]
CGTACTAGGTCAGAACAGGACAGTGAAGGATGAT,2.2,2.5,3.38,0.907,0.946,3.33,0.353,0.861,0.141
TCAAATAGGTAAAAGGTGAAAGTCGGTGTGGTAA,2.05,1.86,1.07,2.15,3.26,1.77,0.3,1.79,0.497
ATCTCTGGGTAAGACTCAGTTCAGTGAAGAACGC,0.372,0.252,0.292,0.0786,-0.0436,0.589,0.517,0.528,1.27
TCTCGGAGGAAACGAAGGTCAGAGCTTTCCAGAG,2.69,1.88,1.53,-0.239,1.5,1.38,-0.547,,-0.0279
GGAACGAGGGCATTCGAGTTGATAGAATGGCGAT,0.53,1.01,1.5,2.88,0.761,3.35,-0.605,3.62,3.02
CCTGCTAAGTCAATGGTCAGCTAAAGCAGCTCGC,0.12,-0.277,-0.302,0.497,-0.263,-0.402,-0.724,-0.304,-0.804
CCTCGGAGGACAGACGGTCAGAGCTGTCCGCTTT,0.948,0.15,1.12,-0.152,-0.87,-0.0863,-0.156,-0.53,-0.276
TCATATAGGAAAATGCTAGGTGAAAGTCCGATCT,0.42,0.204,0.133,1.41,0.778,0.612,0.548,0.9,0.37
GCTAGTTGGTCAGTAAAAGGGCACACACCGGTCG,2.59,1.6,1.32,-0.382,0.632,0.395,-0.0299,0.0154,0.271
CCTTACGAGTCACTGACAGGTTATAGCATTTGGA,1.23,1.22,0.808,0.998,0.893,0.852,0.813,1.06,0.964
CAAACTAGTTCAAAGGTCAAAGTCGAGCCAACCA,4.9,7.49,6.13,3.58,9.59,4.16,1.06,6.02,3.89
TCTGGTAGATCAAAGGTTAAGAAAGCCGAAGCCT,1.4,1.89,0.73,0.747,3.05,1.33,-0.327,1.48,0.151
CAAACTAGGTCACCGGAAGGTCAAATTCCGCATG,5.55,8.17,7.31,2.13,6.55,4.58,3.11,5.9,2.93
ATATGTAGGTTAGCTGGGGTCAATCAGACTAGGC,3.82,4.3,3.37,1.26,5.42,5.12,2.82,5.46,3.44
CAGCCTAGGTCAGGGCCAGTATTGGAGGAACGTT,2.67,2.91,3.91,-0.14,1.62,2,0.259,-0.0862,-0.444
ATCTCTAGGTAAAGAGAGTTCAGTGAATGCAAAT,1.55,0.963,1.18,1.12,0.653,1.56,-0.0506,3.33,3.67
ATCGAAAGGTCTTGAGGTGAGTATACAGAAAGGC,1.41,1.77,1.87,-0.483,1.48,2.34,1.21,0.496,-0.0653
CCGATTGGGGCAGAAAGGTTACCATACCATCCGG,2.03,1.61,1.25,-0.405,1.75,0.945,-0.567,0.707,-0.225
CCTCGGAGGACAGATGGTCAGAGCTGTCCGCTTT,0.0769,0.0731,0.421,-0.0448,-0.625,-0.175,-0.332,-0.581,-0.436
TCTCGGAGGACACGAAGGTCAGAGCATTCCAGAG,3.61,3.22,4.02,0.583,1.97,2.87,0.91,2.31,1.04
GCTAGTTGGTCAGTAAAAGGTCACACAGCGGTCG,4.98,5.92,5.1,0.686,5.48,3.67,1.78,,2.18
GCGACTGGGGCAAATCAGGTTACCATAAGGTTGG,1.4,0.714,0.619,-0.00232,0.576,4.22,0.742,0.324,-0.198
AGAATGAGGTTCTTAAGATCAGGGAATTGCGGTC,-0.377,-0.106,-0.186,0.301,-0.00148,0.365,0.000852,0.0724,-0.0897
CGTCAAAGTTCAACTAAGGTAATGTAAAGCACGC,4.29,5.86,6.53,4.51,5.18,5.18,1.31,4.8,3.69
CCTCGGAGGACAACAGGAGGTCAGCGCTGCCAGA,3.96,4.12,4.04,0.326,2.28,3.14,1.31,,1.13
CGAACTAGGGCATTGACAGGACAGTGAATAGTAA,0.812,1.07,1.13,0.467,0.388,0.559,-0.0936,-0.141,0.137
